In all, about 25,000 sequences were measured (“ln(normalized median fluorescence intensity)”: median about 7.1, highest 2% from about 10 on). Only a selection was taken, and the highest values are over-represented in it overall.
System: PfSIP2 AP2 domain 1 (GST-tagged)
Experiment: gcPBM binding intensity (ln(normalized median fluorescence intensity)); higher = stronger DNA binding
In short: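 GST-tagged P. falciparum DNA-binding domains, expressed in E. coli (about 25 μg on average), were applied for 1 h to an Agilent 4 × 180k array of primer-extended double-stranded 36-bp intergenic genomic probes plus negative controls. The binding buffer was 1× PBS with 1% milk, 0.2 mg/ml BSA, 0.5% salmon testes DNA and 0.03% Triton X-100. Bound protein was detected with Alexa488 anti-GST antibody and scanned at 488 nm. Binding intensity is the highest Masliner-normalised natural-log median intensity across replicate spots of either probe orientation.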

Sequence | gcPBM binding intensity (ln)
ATTATTTTTCTATGTGTGCACGTGTGGAATGTGTCT [GTGCAC_site9507] | 10.3
TATAAATTAAAATGTGTGCACTAAATTGAAATAGAA | 10.7
AAAAAATAAGATTGTACACACATAAATTCTTTGTCA [CACACA_site2089] | 6.85
AGTTATTTTTATATTTCACACACATATACTTTTACA [CACACA_site9357] | 7.21
ATATATAACGGGCACACACACATTTACGTATGAATA [CACACA_site1833] | 7.39
TATTAAATTTATCGGAGTACATTTAAATGTATATAC [XGTACX_site7975] | 7.13
TATATATATATAGACACACACACACCCATATATATA [CACACA_site4117] | 9.12
TTTATATTTATGATGGGTACACAAAATTTTACCCAT [XGTACX_site1504] | 6.96
CTAATCGTGCACAACTGTACATTTGTCAAGGGCAAT [XGTACX_site8662] | 10.4
AAAAAAAAAAAAGAAACACACACATTTGTATATAAT [CACACA_site8648] | 6.93
TTTTTTATTTTGTGCACACACATAAAAATATAAATA [CACACA_site6497] | 9.8
AAAATAAAAAATTAATGTACTTAGAATTGTCACTAA [XGTACX_site1346] | 6.79
ATATTATATTGGATGTTGCACTTAACAAAAGGATAT [GTGCAC_site9478] | 8.76
TATTTACACCCATGCGCACACATAAATAAATAATAG [CACACA_site5350] | 8.34
AGCTATATAAATAATACATGCATTGTTCAGGTATTT [TGCATGCA_site964] | 6.83
TATAACTTTTTTATTACACACCTATGCAATATTATA [CACACA_site6570] | 7
AAATATATTTTACATTGTACATGAATAAACTATAAA [XGTACX_site2080] | 7.05
ATGTATGCAAAAATGGTGCATATTAAATGTATAACA [GTGCAC_site9722] | 11.1
TAAGTATATTTCTGCACACAAAAAAAAAAACCAAAA [CACACA_site4056] | 7.18
ATATATATATATAGTGCACACATATAAAATATATAT [CACACA_site8884] | 10.1
AAAAAAAAAACATACACACACACAAATATTTATATA [CACACA_site437] | 6.94
AAAATATAATATAATGCACACATAAAAAAAAAAAAA [CACACA_site7989] | 7.19
ATGGCATAAATATATGCACACACAAAAAAAAAAAAA [CACACA_site7902] | 7.06
ATATAATAAATGTAGGTGCATAAAAATATTTTGTTA [GTGCAC_site9780] | 10

Sequence | gcPBM binding intensity (ln)
TATATTTCTTCTATAACATGCAGATATATGAAAATA [TGCATGCA_site971] | 7.11
ATATATATATAAAGTTGTACATTTTTTATTTTTTCA [XGTACX_site7847] | 9.04
ACACATGTATTTGGTGCATGTTGTTAAAAAAATATT [TGCATGCA_site795] | 10.8
AAATGAACAAGTGGCACACACACATTCTAACTAATT [CACACA_site3203] | 6.93
TATATATGCATTAAAGTGTTTTTTTTTTTTTTTTTT [CACACA_negctrl_site1353] | 7.72
TATTAACTCAATAGCGCACACTTTTAATATTTTATA [CACACA_site4973] | 7.33
TTTTAAATTTTTTAAAGTACACGTCGAAAAGGTATA [XGTACX_site76] | 7.93
TTCTTTTCTCTTTTAATCATATTATATAAATGAATA [CACACA_negctrl_site820] | 7.29
CTTCTGGACAGGAATGCACACATTTTTTTTTCTTTT [CACACA_site1807] | 7
GTGTGAAACATAAACACACACAAAAAGAAAAAATAG [CACACA_site1227] | 6.91
ACAAAATTTACAAAATGTACAAAATATACAAAATAT [XGTACX_site6465] | 6.99
AGGTTATAAATAAATACACACATACAAAAATATGAC [CACACA_site4773] | 6.94
ATTTTATTTTATTAAGTGCAAAAAAAAAAAAAGAAA | 8.24
AATGACTACATAATAGTGCAATATTAAAGAAAATTA | 8.55
GTAAATATTAATAAAAGTACATATGTAGCATATGGA [XGTACX_site5219] | 7.09
TAATTATGCCAACACACACACACACCCAACTAAAAA [CACACA_site8823] | 7.32
ATGAGTGCACAAATATATATATATATATATATATAT [CACACA_negctrl_site404] | 11.6
TGAATATGTAAATGCACACCAAAAAAAAAAAAAAAA [CACACA_site3566] | 7.29
GTACACCTATAATATACACACAACAAATATGCACAT [CACACA_site6603] | 8.84
ATATATTATATATATTTTAAGTAATTTGCAAAAAAT [GTGCAC_negctrl_site361] | 7.01
ATATATATATATTTCGTGCACTGATAATATTATTTT | 10.2
ATAATTATTTAATATATATATATTATTTCGAATGTT [GTGCAC_negctrl_site688] | 7.03
GGCATTTTATGAAGTAGTACCATAAATATTAAAGAT [XGTACX_site5287] | 7.32
